Measurements taken from PubChem BioAssay (NCI).
The panel holds about 79,000 compounds, 15% with a hit somewhere; the sample as a whole holds those more often. Activity calls are given as the source filed them. No stated cut-off is given here; in the data, active means growth inhibition above about 70%; inactive means the rest.

Assays:
[1] = NCI Yeast Anticancer Drug Screen. Data for the rad50 strain (AID 155);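 further: 0% = growth of vehicle-only cultures of the same strain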; details: S. cerevisiae rad50 strain growth inhibition, active compounds read high
In short: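 Growth of the mutant yeast was measured after compound exposure and referenced to vehicle-treated cultures.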

[2] = NCI Yeast Anticancer Drug Screen. Data for the mec2-1 strain (AID 157); details: S. cerevisiae mec2-1 strain, active compounds read high
In short: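 Growth inhibition is read against vehicle-treated controls after compound exposure of the mec2-1 yeast strain, which is defective in DNA damage repair or cell cycle control.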

[3] = NCI Yeast Anticancer Drug Screen. Data for the sgs1 mgt1 strain (AID 161);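 further: 0% = growth of cultures given vehicle only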; details: S. cerevisiae sgs1 mgt1 strain, active compounds read high
In short: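 Compounds are added to genetically altered yeast, and growth is compared with cultures given vehicle alone to give percent inhibition.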

[4] = NCI Yeast Anticancer Drug Screen. Data for the cln2 rad14 strain (AID 165);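 further: 0% = growth equal to vehicle treated cultures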; details: S. cerevisiae cln2 rad14 strain, active compounds read high
In short: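 Growth inhibition, relative to vehicle-treated controls, is the read-out. The test organism is a yeast strain with defined genetic alterations, cln2 rad14.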

[5] = NCI Yeast Anticancer Drug Screen. Data for the bub3 strain (AID 167); details: S. cerevisiae bub3 mutant strain, active compounds read high
In short: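 Whole-cell yeast assay. The mutant strain was incubated with compounds, and growth inhibition was determined by comparison with vehicle-treated cells.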

[6] = NCI Yeast Anticancer Drug Screen. Data for the mlh1 rad18 strain (AID 175); details: S. cerevisiae mlh1 rad18 strain growth inhibition, active compounds read high
In short: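 Cells of a genetically altered yeast strain, deficient in DNA damage repair, were treated with compound. Their growth was then compared with that of vehicle-treated cultures to give inhibition.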

[7] = at 5.0 µM (retest, dose inferred, filed as 0.5)
[8] = at 50.0 µM (retest, dose inferred, filed as 5.0)

Measured: growth inhibition

O=C1c2ccccc2/C=C\C(c2ccccc2)=N/N1c1ccccc1Cl
inactive: [1]; [7] 7% | [1]; [8] 52% | [2]; [7] 0% | [2]; [8] 69% | [3]; [7] 9% | [4]; [7] -2% | [4]; [8] 37% | [4]; at 50.0 µM 60.2% | [5]; [7] -4% | [5]; [8] 52% | [6]; [7] 7% | [6]; [8] 48%
active: [1]; at 50.0 µM 84.8% | [2]; at 50.0 µM 83.5% | [3]; [8] 81% | [3]; at 50.0 µM 83.8% | [5]; at 50.0 µM 85.2% | [6]; at 50.0 µM 84.7%

Cc1ccc(N=C2SC(=S)N(CCC[N+](C)(C)C)C2=Nc2ccc(C)cc2)cc1
active: [1]; [8] 99% | [1]; at 50.0 µM 99.2% | [2]; [8] 100% | [2]; at 50.0 µM 99.5% | [3]; [8] 99% | [3]; at 50.0 µM 99.5% | [4]; [8] 99% | [4]; at 50.0 µM 99.5% | [5]; [8] 99% | [5]; at 50.0 µM 99.4% | [6]; [8] 100% | [6]; at 50.0 µM 99.4%
inactive: [1]; [7] -5% | [2]; [7] -18% | [3]; [7] -10% | [4]; [7] 12% | [5]; [7] -4% | [6]; [7] 3%

Nc1ccc(C(=O)Oc2cccccc2=O)cc1
active: [1]; at 50.0 µM 82% | [3]; at 50.0 µM 91.5% | [5]; at 50.0 µM 77.2% | [6]; [8] 78% | [6]; at 50.0 µM 95.4%
inactive: [1]; [7] 3% | [1]; [8] 36% | [2]; [7] 2% | [2]; [8] 32% | [2]; at 50.0 µM 42.9% | [3]; [7] 7% | [3]; [8] 52% | [4]; [7] 3% | [4]; [8] 20% | [4]; at 50.0 µM 16.1% | [5]; [7] -1% | [5]; [8] 32% | [6]; [7] 4%

COC(=O)/C(=C/c1ccc(/C=C(/C(=O)O)c2ccc(OC)cc2)o1)c1ccccc1
active: [1]; [8] 99% | [2]; [8] 99% | [3]; [8] 99% | [4]; [8] 99% | [5]; [8] 99% | [6]; [8] 99%
inactive: [1]; [7] 3% | [1]; at 50.0 µM 8.35% | [2]; [7] 2% | [2]; at 50.0 µM 10.8% | [3]; [7] 0% | [3]; at 50.0 µM -3.5% | [4]; [7] 15% | [4]; at 50.0 µM 11.6% | [5]; [7] 0% | [5]; at 50.0 µM 1.7% | [6]; [7] 3% | [6]; at 50.0 µM 30.8%

CC(C)(C)N=C=NC(c1ccccc1)(c1ccccc1)c1ccccc1
inactive: [1]; [7] -3% | [1]; [8] -21% | [1]; at 50.0 µM -1.9% | [2]; [7] -9% | [2]; [8] -7% | [2]; at 50.0 µM -6.1% | [3]; [7] -6% | [3]; [8] -24% | [3]; at 50.0 µM 2.45% | [4]; [7] -1% | [4]; [8] -18% | [4]; at 50.0 µM 42.5% | [5]; [7] -6% | [5]; [8] -22% | [5]; at 50.0 µM 4.5% | [6]; [7] 11% | [6]; [8] 1% | [6]; at 50.0 µM -3.25%

Oc1cc2c(cc1C(c1ccc(Cl)cc1)N1CCOCC1)OCO2 (stereo not given)
active: [1]; [8] 98% | [1]; at 50.0 µM 99% | [2]; [8] 99% | [2]; at 50.0 µM 99.2% | [3]; [8] 99% | [3]; at 50.0 µM 99% | [4]; [8] 83% | [4]; at 50.0 µM 96.5% | [5]; [8] 98% | [5]; at 50.0 µM 98.9% | [6]; [8] 99% | [6]; at 50.0 µM 98.8%
inactive: [1]; [7] 1% | [2]; [7] -1% | [3]; [7] 7% | [4]; [7] -8% | [5]; [7] -7% | [6]; [7] 0%

CCCN1CSC(=S)N(CCC)C1
inactive: [1]; [7] 41% | [1]; at 50.0 µM 52.5% | [2]; [7] 48% | [3]; [7] 32% | [4]; [7] 66% | [4]; at 50.0 µM 32.1% | [5]; [7] 34% | [6]; [7] 37%
active: [1]; [8] 92% | [2]; [8] 92% | [2]; at 50.0 µM 77% | [3]; [8] 99% | [3]; at 50.0 µM 80.5% | [4]; [8] 98% | [5]; [8] 100% | [5]; at 50.0 µM 86.2% | [6]; [8] 97% | [6]; at 50.0 µM 72.8%

Clc1ccccc1CN1COc2c(cc(Cl)c3cccnc23)C1
inactive: [1]; [7] 21% | [2]; [7] 6% | [4]; [7] 6% | [5]; [7] 61%
active: [1]; [8] 99% | [1]; at 50.0 µM 98.6% | [2]; [8] 99% | [2]; at 50.0 µM 99.5% | [3]; [7] 87% | [3]; [8] 100% | [3]; at 50.0 µM 99.4% | [4]; [8] 99% | [4]; at 50.0 µM 98.8% | [5]; [8] 99% | [5]; at 50.0 µM 99.3% | [6]; [7] 97% | [6]; [8] 99% | [6]; at 50.0 µM 99%

O=c1[nH]c2c([N+](=O)[O-])cc(Cl)cc2nc1/C=C(\O)c1ccc(F)cc1
inactive: [1]; [7] 12% | [1]; [8] 64% | [2]; [7] -6% | [2]; [8] 23% | [2]; at 50.0 µM 42.8% | [3]; [7] 3% | [3]; [8] 54% | [4]; [7] 5% | [4]; [8] 42% | [4]; at 50.0 µM 42.2% | [5]; [7] 2% | [5]; [8] 41% | [5]; at 50.0 µM 43.5% | [6]; [7] -3% | [6]; [8] 65%
active: [1]; at 50.0 µM 71.1% | [3]; at 50.0 µM 73.4% | [6]; at 50.0 µM 87.3%

CCC12C=CCN3CCC4(c5cc(C(c6ccccn6)c6cc7ccccc7n6C)c(OC)cc5N(C)C4C(O)(C(=O)OC)C1OC(C)=O)C32 (stereo not given)
active: [2]; at 50.0 µM 81.5% | [4]; at 50.0 µM 83.3% | [6]; at 50.0 µM 94.7%
inactive: [1]; [7] 4% | [1]; [8] 0% | [1]; at 50.0 µM 68.3% | [2]; [7] 46% | [2]; [8] 0% | [3]; [7] -1% | [3]; [8] 2% | [3]; at 50.0 µM 49.6% | [4]; [7] -2% | [4]; [8] -5% | [5]; [7] -2% | [5]; [8] -3% | [5]; at 50.0 µM 65% | [6]; [7] 3% | [6]; [8] 11%
